Screens from PubChem BioAssay.
Rows were chosen to be rich in hits. Some 19% of all compounds tested hit in one or more screens of this group.
TGFb inhibitor: inhibitors of TGF-b signaling; HepG2 CAGA-GFP TGF-b/SMAD3 reporter, GFP fluorescence, 18 h; TGF-beta stimulated, 500 pg/mL final; Potency, µM (highest dose often 46.1 µM), inactives show at the highest dose activity, negative = inhibition, actives largely listed as inhibitors; 1.2% of 410,000 active; note: potency is the fitted concentration of half-maximal effect; % is set by controls: 0 for no effect and ±100 for the full control effect; nearly all actives have a fitted effect of over 65% in size
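Inhibition was scored as loss of TGF-beta-induced (500 pg/mL final, 18 hours, 37 degrees C) GFP in HEPG2 cells carrying a CAGA-GFP reporter, in DMEM with 1% FBS. Well GFP was summed per cell; Activity was normalised to unstimulated and stimulated DMSO wells, then concentration-response fitting.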
ASM inhibitor: inhibitors of human secretory acid sphingomyelinase | placental ASM, HMU-PC fluorogenic substrate, 60 min | 0.006% of 340,000 active | Potency, µM (titrated, usually from 57.5 µM), for inactives: at the highest dose activity change, negative = inhibition, most hits filed as inhibitors; note: potency is the fitted concentration of half-maximal effect
Target sequence (P17405 47-631 limits assumed): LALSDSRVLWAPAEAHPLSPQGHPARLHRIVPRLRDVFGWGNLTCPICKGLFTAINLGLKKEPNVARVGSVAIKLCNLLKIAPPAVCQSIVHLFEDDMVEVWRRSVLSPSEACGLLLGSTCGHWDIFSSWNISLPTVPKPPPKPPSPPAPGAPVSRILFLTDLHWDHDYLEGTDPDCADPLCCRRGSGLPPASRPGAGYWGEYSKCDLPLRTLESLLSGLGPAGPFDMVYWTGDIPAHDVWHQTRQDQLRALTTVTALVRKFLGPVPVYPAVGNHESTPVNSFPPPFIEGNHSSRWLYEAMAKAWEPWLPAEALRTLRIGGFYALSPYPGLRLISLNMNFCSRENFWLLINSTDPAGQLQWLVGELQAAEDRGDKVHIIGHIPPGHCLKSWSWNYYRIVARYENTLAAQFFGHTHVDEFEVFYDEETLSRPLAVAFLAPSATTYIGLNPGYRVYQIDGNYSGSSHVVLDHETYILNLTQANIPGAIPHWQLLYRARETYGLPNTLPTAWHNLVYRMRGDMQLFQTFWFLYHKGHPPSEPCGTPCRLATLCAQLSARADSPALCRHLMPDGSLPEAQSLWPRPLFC
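HMU-PC0 cleavage (9 uM final) by human placental ASM, 60 min at 37 °C following 10 min compound exposure at RT; stopped at pH 10, fluorescence Ex 386/Em 447 nm.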
HepG2 viability: HepG2 cytotoxicity, counter-screen for TGF-b inhibitors | HepG2 CAGA-GFP viability, ATP luminescence, 18 h | Potency, µM (doses to about 46.1 µM), for the others: at the highest dose activity change, negative = cytotoxicity, hits mostly cytotoxic | 0.76% of 410,000 active; note: potency is the fitted concentration of half-maximal effect
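CellTiter-Glo luminescence gave cytotoxicity after 18 hours at 37 degrees C. The cells were HepG2 CAGA-GFP in 1% FBS DMEM, stimulated with 500 pg/mL TGF-beta after compound addition. %Activity was normalised to no-cell wells (complete cell-killing) and DMSO (no toxicity), and curves were fitted and classified.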
DT40 TDP1 no CPT: qHTS for Inhibitors of human tyrosyl-DNA phosphodiesterase 1 (TDP1): qHTS in cells in absence of CPT. DT40 Tdp1-/- hTDP1 cells, no CPT, ATP luminescence, 48 h. Potency, µM (titrated, usually from 46.2 µM), without a hit: at the top dose activity change, negative = growth inhibition, actives largely listed as inhibitors. 15% of 420,000 active. AID 686978, 2013; note: potency is the fitted concentration of half-maximal effect; % is set by controls: 0 for no effect and ±100 for the full control effect; nearly all actives have a fitted effect of over 55% in size
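Stably hTDP1-transfected Tdp1-null chicken DT40 cells were treated with library compounds minus camptothecin and grown for at least 48 hr at 37 °C, after which cellular ATP was quantified by luminescence.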
IL-1B inflam inh: blocks inflammasome-driven IL-1 beta release | AID 743279 | activity change, % at 57.5 µM | THP-1 LPS/ATP IL-1B secretion, AlphaLISA, 16 h; active compounds read low | 4.7% of 360,000 active; in the data active = activity change below about -50%; inconclusive = mostly about -30% to -49%; note: % is set by controls: 0 for no effect and ±100 for the full control effect
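THP-1 cells pretreated 1 hr with compounds (up to 57.5 uM final), then stimulated with LPS (250 ng/mL final) plus ATP (1.25 mM final); secreted IL-1B measured by AlphaLISA after 16 hr, decreased signal indicating inhibition.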
DT40 TDP1 CPT: growth inhibition of DT40 Tdp1-/-;hTDP1 cells with camptothecin (screen for TDP1 inhibitors); 12% of 420,000 active; Potency, µM (titrated, usually from 46.2 µM), for the others: at the top dose activity change, negative = growth inhibition, hits mostly inhibitors; chicken DT40 Tdp1-/-;hTDP1 cells + 20 nM CPT, ATP luminescence, 48 h; note: potency is the fitted concentration of half-maximal effect; % is set by controls: 0 for no effect and ±100 for the full control effect; nearly all actives have a fitted effect of over 55% in size
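Cell growth measured by CellTiter-Glo luminescence after a minimum 48 h, 37 C compound exposure with 20 nM CPT in Tdp1-knockout DT40 cells stably expressing hTDP1, seeded 400/well; qHTS titration format.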
* marks the source's active call; other numbers are inactive results; i = inactive; ? = inconclusive; nt = no result given; ! = not confirmed by another sample; [ ] = another dose, or the depositor's remark. Unless noted, calls come from the whole dose curve; as a rule, active = well fitted curve in the direction sought with a large enough effect; inconclusive = small, poorly fitted or top-dose-only effect, or another doubt; inactive = no such curve, though single readings can be large; an effect the other way counts as inactive or inconclusive.

SMILES | TGFb inhibitor | ASM inhibitor | HepG2 viability | DT40 TDP1 no CPT | IL-1B inflam inh | DT40 TDP1 CPT
COc1cccc(C(NC(C)=O)c2nc(-c3ccc4ccccc4c3)cs2)c1 (stereo unspecified) | ? | nt | -5% | ? | -6 | 18µM*
c1ccc(C[C@H]2CNCCN2CC2CCCCC2)cc1 | 6% | 2% | -11% | 16µM* | -24 | ?
O=C1[C@@H](c2ccccc2)CC[C@@H]2C=CC[C@H]3CCN1[C@@H]32 | nt | nt | nt | 16µM* | 4 | ?
O=C1c2cccc(NCCNCCO)c2C(=O)c2cccc(NCCNCCO)c21 | ? | -12% | -12% | 0.73µM* | -117* | 0.37µM*
CC(=O)C(=Cc1cccc(C#N)c1)C(=O)c1ccccc1 | ? | nt | -44% | 16µM* | -118* | 16µM*
CCCCCc1c(-c2ccc(OC)cc2)ncn1CCc1ccccc1OC | nt | nt | nt | 15µM* | -94* | 13µM*
COC(=O)c1sccc1S(=O)(=O)N1CCN(c2cc(Cl)ccc2C)CC1 | 24% | nt | 0% | ? | nt | ?
COC(=O)[C@@H](CC(C)C)N(Cc1ccccc1)S(=O)(=O)N(Cc1ccccc1)[C@@H](CC(C)C)C(=O)OC | 5% | -1% | 4% | 11µM*! | 14 | 21µM*
Cc1ccc(CCNC(=O)CN(c2ccc(C(C)C)cc2)S(=O)(=O)c2c(C)nn(C)c2C)cc1 | -24% | nt | -6% | 23µM* | nt | ?
O=C(N/N=C/C(Br)=C\c1ccccc1)c1ccc2nc[nH]c2c1 | ? | -21% | -21% | 15µM* | -90* | 10µM*
Cc1ccc(C(C(=O)NCc2ccccc2)N(Cc2cccs2)C(=O)c2ccc3c(c2)OCCO3)cc1 (stereo unspecified) | -6% | -13% | -12% | 3.7µM* | -7 | 9.2µM*
O=C(c1[nH]c(C(F)(F)F)nc1-c1ccccc1)N1CCN(c2ccccc2)CC1 | ? | nt | -48% | 4.1µM* | 26 | 4.6µM*
CCCCNC(=O)Cn1nnc(-c2ccccc2)c1COc1ccc(C(C)=O)cc1 | -15% | nt | -7% | ? | 1 | -26%
Cc1onc(-c2ccccc2Cl)c1C(=O)Nc1cccc2cccnc12 | -20% | -18% | -21% | 4.1µM* | -20 | 9.2µM*
CCc1ccc(C(O)(c2ccccc2OC)C(CN2CCOCC2)c2ccccc2)cc1 (stereo unspecified) | ? | -1% | -7% | ? | 37 | ?
CCOc1ccc(-n2c(SCC(=O)N3CCCc4ccccc43)nc3c([nH]c4ccccc43)c2=O)cc1 | 1% | nt | -13% | -13% | nt | -24%
O=C(NCc1nnc(SCC(=O)N2CCCC2)o1)c1cccc(C(F)(F)F)c1 | -2% | 1% | 0% | -19% | 10 | -2%
COC(=O)CCC(=O)Nc1ccc(Cl)c(Cl)c1 | -6% | 2% | -17% | -15% | -15 | -2%
Cc1ccc(CCNC(=O)c2cc(-c3ccncc3)nc3ccc(S(=O)(=O)N4CCOCC4)cc23)cc1 | -13% | -3% | 0% | ? | 41 | ?
O=S1(=O)C[C@@H](N2CCC[C@@H]2CO)[C@H](COCc2ccccc2)N1 | -5% | nt | 0% | -22% | -18 | 3%
c1ccc2c(c1)CCNC2c1ccncc1 (stereo unspecified) | -17% | 5% | 0% | -5% | 18 | 6%
CC(=O)c1cccc(NC(=O)c2ccc(N(Cc3ccc(C)cc3)S(C)(=O)=O)cc2)c1 | 5% | -15% | -25% | ? | -30 | 16µM*
O=C(Nc1ccon1)c1ccc(Cl)c(S(=O)(=O)N2CCCCC2)c1 | -8% | -1% | -3% | 23µM* | i | ?
COc1ccc(CNc2nc(NCc3ccc(OC)cc3)c3[nH]cnc3n2)cc1 | -27% | -14% | -29% | 29µM* | 10 | ?
O=C(NCCc1ccccc1)c1ccc2c(c1)OCO2 | -9% | 2% | -16% | ? | -6 | -19%
SMILES | TGFb inhibitor | ASM inhibitor | HepG2 viability | DT40 TDP1 no CPT | IL-1B inflam inh | DT40 TDP1 CPT
COc1ccc(C(=O)NC(=S)Nc2cc(C)ccn2)cc1[N+](=O)[O-] | ? | 1% | -3% | ? | 17 | 16µM*
COC(=O)c1[nH]c2ccc(C)cc2c1NC(=O)CN1CCc2cc(OC)c(OC)cc2C1 | 2% | 8% | -17% | 23µM* | -12 | 16µM*
CN(C)c1ccc(O)c2c1CC1CC3[C@@H](N(C)C)C(=O)C(C(N)=O)=C(O)[C@]3(O)C(=O)C1=C2O (stereo partly specified) | -1% | -3% | -20% | 3.7µM* | -8 | 8.2µM*
CCOC(=O)c1c(N2C(=O)C=CC2=O)sc(C)c1C | 16µM* | 0% | -92% | 2.6µM* | -96* | 1.2µM*
CCOc1ccc(S(=O)(=O)NCCC(=O)N2CCN(c3ccc(OC)cc3)CC2)cc1 | -4% | 6% | -2% | 21µM* | -4 | ?
CCCCN1CC(COCc2ccccc2)Oc2cccc(NCc3ccc(OC)cc3)c2S1(=O)=O (stereo unspecified) | -17% | 15% | -3% | ? | 34 | ?
CC(C)(C)c1ccc(OCCCN2CCCC2)cc1 | -7% | -3% | 1% | 13µM* | 0 | ?
Cc1cccc(NC(=O)c2cc([N+](=O)[O-])ccc2N2CCOCC2)c1C | -1% | nt | 7% | -16% | 14 | -5%
CCc1nc2cc(C(=O)N3CCC[C@H]3CO)cc(NC(=O)c3ccccc3OC)c2n1C | nt | nt | nt | -7% | nt | 11%[9.04 µM]
COC/C=C/C1=CC2=CC(=O)C(C)(OC(=O)c3cnc4ccccc4n3)C(=O)C2=CN1c1ccccc1 (stereo unspecified) | -45% | -3% | 3% | 16µM* | 21 | ?
CCOC(=O)c1nnn(CC(=O)N2N=C(c3ccccc3)CC2c2ccccc2)c1C(=O)OCC (stereo unspecified) | -7% | -8% | -21% | 18µM* | 21 | ?
OCC1CCCN(c2nc(CN3CCCCC3)nc3scc(-c4ccccc4)c23)C1 (stereo unspecified) | -11% | 1% | -34% | ? | -6 | 15µM*
